From PubChem BioAssay (NCATS)
Inconclusive results are not listed. The source made the active and inactive calls. The call rests on the fitted dose curve; in most records, active means well fitted inhibition curve with a large enough effect; inconclusive means small, poorly fitted or top-dose-only effect; inactive means flat fitted curve, though single readings scatter.

Key:
Test in all cases: qHTS profiling for inhibitors of Plasmodium falciparum proliferation (AID 504749); further: nearly all actives have a fitted effect of over 60% in size
Conditions in all cases: P. falciparum in erythrocytes, SYBR Green DNA, 72 h; series mostly up to 28.7 µM
CP262 = test system: CP262
Outline: (§1)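 P. falciparum-infected erythrocytes (0.3% parasitemia, 2.5% hematocrit) incubated with compound 72 h at 37 C, 5% CO2. Parasite DNA detected by SYBR Green after lysis, overnight at room temperature; normalised to 0.29 uM artemisinin and DMSO.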

CP265 = test system: CP265
Outline: as §1

CP266 = test system: CP266
Outline: as §1

CP268 = test system: CP268
Outline: as §1

CP269 = test system: CP269
Outline: as §1

CP286 = test system: CP286
Outline: as §1

CP291 = test system: CP291
Outline: as §1

CP297 = test system: CP297
Outline: as §1

CP305 = test system: CP305
Outline: as §1

CP315 = test system: CP315
Outline: as §1

CP325 = test system: CP325
Outline: as §1

CP335 = test system: CP335
Outline: as §1

DFO2036 = test system: DFO2036
Outline: as §1

DIV14 = test system: DIV14
Outline: as §1

DIV17 = test system: DIV17
Outline: as §1

DIV30 = test system: DIV30
Outline: as §1

Dd2 = test system: Dd2
Outline: as §1

ECU = test system: ECU
Outline: as §1

FAB9 = test system: FAB9
Outline: as §1

GB4 = test system: GB4
Outline: as §1

HB3 = test system: HB3
Outline: as §1

ICS = test system: ICS
Outline: as §1

JCK = test system: JCK
Outline: as §1

N140 = test system: N140
Outline: as §1

P93_24 = test system: P93_24
Outline: as §1

P94_40 = test system: P94_40
Outline: as §1

PAD = test system: PAD
Outline: as §1

PC15 = test system: PC15
Outline: as §1

PC26 = test system: PC26
Outline: as §1

PC49 = test system: PC49
Outline: as §1

SC27B = test system: SC27B
Outline: as §1

TAB109 = test system: TAB109
Outline: as §1

TAB113 = test system: TAB113
Outline: as §1

TAB165 = test system: TAB165
Outline: as §1

W2 = test system: W2
Outline: as §1

Measured: Potency
Potency means the concentration at half of the fitted maximal effect.

CC[C@]1([C@H]2O[C@@H]([C@@H]3O[C@](O)(CO)[C@@H](C)C[C@H]3C)C[C@H]2C)CC[C@@H]([C@]2(C)CC[C@@]3(C[C@@H](O)[C@@H](C)[C@@H]([C@H](C)[C@H](OC)[C@H](C)C(=O)O)O3)O2)O1
active: CP262 0.0269 µM | CP265 0.0316 µM | CP266 0.0536 µM | CP268 0.0379 µM | CP269 0.0338 µM | CP286 0.0224 µM | CP291 0.019 µM | CP297 0.0338 µM | CP305 0.0338 µM | CP315 0.0338 µM | CP325 0.0301 µM | CP335 0.019 µM | DFO2036 0.0355 µM | DIV14 0.0338 µM | DIV17 0.0269 µM | DIV30 0.0379 µM | Dd2 0.0398 µM | ECU 0.0501 µM | FAB9 0.0708 µM | GB4 0.0269 µM | HB3 0.0447 µM | ICS 0.02 µM | JCK 0.0708 µM | N140 0.0398 µM | P93_24 0.0447 µM | P94_40 0.0251 µM | PAD 0.0631 µM | PC15 0.0562 µM | PC26 0.0239 µM | PC49 0.0708 µM | SC27B 0.0501 µM | TAB109 0.0316 µM | TAB113 0.0501 µM | TAB165 0.112 µM | W2 0.019 µM
